# Measurements as given in PubChem BioAssay (NCI).
# About 83,000 compounds went through this panel and 20% of them were active in at least one assay; those are over-represented in the sample as a whole.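 Cell lines were cultured in 96-well plates, exposed to a single compound concentration, and assessed for percent growth 48 hours later.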 Unmarked numbers belong to inactive results. Activity calls are given as the source filed them. The calls were made as follows: active = growth percent below 10; inactive = the rest.
# Experiments:
# Experiment in all cases: NCI-60 one-dose screen, 48 h (100 = growth as untreated, 0 = no growth, -100 = all killed)
# NCI-H23 lung = conditions: 10 µM unless noted
# NCI-H322M lung = conditions: 10 µM unless noted
# HOP-62 NSCLC = conditions: 10 µM unless noted
# NCI-H522 lung = conditions: 10 µM unless noted
# SF-295 CNS = conditions: 10 µM unless noted
# SNB-19 CNS = conditions: 10 µM unless noted
# U251 CNS = conditions: 10 µM unless noted
# EKVX NSCLC = conditions: 10 µM unless noted
# RPMI-8226 leukemia = conditions: 10 µM unless noted
# SK-OV-3 ovarian = conditions: 10 µM unless noted
# OVCAR-3 ovarian = conditions: 10 µM unless noted
# HS 578T breast = conditions: 10 µM unless noted
# T-47D breast = conditions: 10 µM unless noted
# BT-549 breast = conditions: 10 µM
# HCC-2998 colon = conditions: 10 µM unless noted
# HOP-92 NSCLC = conditions: 10 µM unless noted
# SR leukemia = conditions: 10 µM
# K-562 leukemia = conditions: 10 µM unless noted
# NCI-H226 lung = conditions: 10 µM unless noted
SMILES,growth (NCI-H23 lung),growth (NCI-H322M lung),growth (HOP-62 NSCLC),growth (NCI-H522 lung),growth (SF-295 CNS),growth (SNB-19 CNS),growth (U251 CNS),growth (EKVX NSCLC),growth (RPMI-8226 leukemia),growth (SK-OV-3 ovarian),growth (OVCAR-3 ovarian),growth (HS 578T breast),growth (T-47D breast),growth (BT-549 breast),growth (HCC-2998 colon),growth (HOP-92 NSCLC),growth (SR leukemia),growth (K-562 leukemia),growth (NCI-H226 lung)
C=C=[CH][Sn]([c]1ccccc1)([c]1ccccc1)[c]1ccccc1,-43.3% (active),-15.6% (active),-63.6% (active),-69.4% (active),-42.7% (active),-50% (active),-75.6% (active),-32.7% (active),-17.5% (active),-57.1% (active),-94% (active),27%,-36.7% (active),-34.9% (active),-67.2% (active),–,–,–,–
CCC(C)(C)O,111%,–,–,–,87.7%,104%,–,98%,106%,118%,111%,105%,107%,110%,–,95.3%,101%,–,–
Oc1c(Br)cc(Br)cc1Br.[Cu+2],104%,88.3%,–,88.7%,97.6%,118%,110%,–,–,94.3%,109%,109%,119%,–,95.8%,90.5%,90.8%,107%,–
COc1ccc2c(c1)NC1=C(C(=O)OC1)C2c1cc(OC)c(OC)c(OC)c1 (configuration not stated),16.2%,–,44.2%,-26.2% (active),1.12% (active),47.3%,5.77% (active),53.8%,12.6%,36.9%,-41.9% (active),31%,–,7.12% (active),10.9%,5.87% (active),5.65% (active),7.31% (active),–
C[CH2][Sn]([CH2]C)([CH2]C)[NH]S(=O)(=O)c1ccc(C)cc1,96.4%,111%,–,110%,104%,114%,99.5%,99%,115%,110%,113%,89.4%,100%,–,99.9%,–,99.7%,116%,–
Nc1nc(N)c(-c2ccc(Cl)c(Cl)c2)c(/C=C/c2ccc(S(=O)(=O)F)cc2)n1,106%,89.8%,91.3%,–,–,102%,–,–,93.1%,–,95.4%,–,–,94.6%,111%,–,–,53.4%,–
COc1c(O)c2c3c(c1OC)-c1ccccc1CC3N(C)CC2 (configuration not stated),102%,96.1%,–,88.6%,99.9%,102%,–,115%,102%,94.2%,109%,110%,100%,–,111%,110%,75.1%,92.3%,–
Oc1ccccc1OB(Oc1ccccc1O)N(CCCl)CCCl,–,–,104%,-6.22% (active),102%,87.2%,–,–,39.2%,112%,73.8%,106%,101%,49.4%,–,74.5%,36.5%,96.2%,101%
C[CH2][Pb]([CH2]C)([CH2]C)[O]C(=O)c1ccc(N)cc1,51.2%,79.6%,89.3%,–,91.2%,–,77.4%,–,59.1%,76.4%,57.5%,–,–,56.9%,67.5%,–,–,38.6%,–
CC12CC[C@H](O)C=C1/C(=N/O)CC1C2CCC2(C)C1CC[C@@H]2O (some centres not stated),103%,–,96.4%,90.1%,–,104%,105%,89.6%,–,95%,–,–,77.6%,85%,99.3%,–,–,–,–
CC(=O)O[C@@H]1C2=C(C)C3(CC3)[C@@](C)(O)C(=O)C2=C[C@@]1(C)CO,-33.2% (active),-5.44% (active),–,-36.6% (active),-3.92% (active),7.37% (active),-2.05% (active),13.6%,-18.8% (active),–,-9.99% (active),-9.28% (active),7.72% (active),-32.6% (active),-68.7% (active),-21.1% (active),4.56% (active),1.92% (active),–
C=CCN1C(=O)C(CC)(CCC(C)C)C(=O)NC1=S (configuration not stated),105%,106%,113%,–,88.7%,100%,97.3%,–,95.1%,100%,113%,–,113%,106%,124%,–,103%,99.8%,–
COc1cc(C2CC(=O)Nc3nc(N)[se]c32)cc(OC)c1OC (configuration not stated),102%,–,70.9%,107%,7.05% (active),52.1%,29.8%,90%,101%,101%,101%,81.9%,74.5%,–,107%,138%,65.8%,83.9%,–
NC(Cc1ccc2c(c1)OCO2)c1ccc2c(c1)OCO2 (configuration not stated),105%,–,105%,97.2%,96.8%,93.6%,107%,126%,96.3%,108%,120%,103%,–,–,106%,63.1%,–,96.5%,–
CC1(C)N=C(N)N=C(N)N1c1ccc(OCCCCNC(=O)c2ccc(S(=O)(=O)F)cc2)c(Cl)c1,68.1%,55.5%,102%,–,–,103%,57.2%,–,89.9%,101%,119%,–,104%,79.5%,–,–,34.8%,16.2%,–
CN(Cc1cccnc1)N=O,96.3%,–,93.1%,89.9%,102%,99.9%,97.1%,99.9%,102%,99.4%,101%,89%,90.7%,–,–,95.3%,98.4%,104%,–
CCC[CH2][Sn]([CH2]CCC)([CH2]CCC)[O]C(=O)CC,-87.1% (active),-95.2% (active),-88.9% (active),-81.2% (active),-81.4% (active),-75.6% (active),-84.6% (active),-43.9% (active),-31% (active),-99.5% (active),-99.1% (active),-38.4% (active),-74.4% (active),-98.5% (active),-94.5% (active),–,7.87% (active),-30.2% (active),–
CNC(=O)O/N=C(/C)c1ccc(Cl)cc1,–,–,99.4%,96.5%,101%,112%,–,–,96.3%,96.8%,114%,137%,91.8%,–,105%,86.4%,90%,92.9%,92.1%
CC(=O)OC1CCC2(C)C(=CCC3C4CC(CN5CC5)C(=O)C4(C)CCC32)C1 (configuration not stated),–,–,121%,-78.4% (active),95.5%,98.4%,–,–,-17% (active),98.2%,112%,87.5%,-11.8% (active),96.9%,112%,92.1%,22.9%,–,97.7%
CCOC(=O)C1(c2ccccc2)CCN(CC(=O)c2ccc(NC(C)=O)cc2)CC1,–,–,99.9%,–,110%,102%,–,102%,88.3%,101%,128%,113%,88.2%,97%,–,66.5%,–,122%,107%
C/C(=N/OC(=O)N(C)C)c1cc(Cl)ccc1Cl,–,–,95.6%,83.5%,98.6%,101%,–,–,97.9%,98.3%,105%,105%,96.7%,98.5%,102%,107%,90.7%,104%,99.4%
CNC(=O)Oc1ccccc1-c1ccccc1,–,–,103%,85.9%,94.5%,97.7%,–,–,99.4%,101%,–,107%,–,103%,101%,101%,99%,99.6%,113%
CCC[CH2][Sn]1([CH2]CCC)[O]C(=O)c2cccc([N+](=O)[O-])c2C(=O)[O]1,–,–,–,-94.8% (active),-36.9% (active),-92.8% (active),–,–,–,12.2%,-99.3% (active),-11.6% (active),-76.3% (active),-99.6% (active),–,-91.7% (active),-31.6% (active),-12.3% (active),-83.1% (active)
O=C(O)CNC(=O)c1ccccc1,–,–,93.4%,–,104%,98.6%,–,–,92.2%,104%,105%,108%,104%,–,98.9%,92.4%,–,–,109%
